High-throughput results as filed in PubChem.
BAZ2B block = BAZ2B (human) inhibition. Potency, µM (highest dose often 114 µM), for inactives: at the top dose activity change, negative = inhibition, actives largely listed as inhibitors. Q9UIF8. 360,000 compounds, 4.4% hits. AlphaScreen BAZ2B-H3K14Ac peptide displacement; further: potency means the concentration at half of the fitted maximal effect; on the % scale 0 is the no-effect control and ±100 the full control effect; nearly all actives have a fitted effect of over 60% in size
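Multi-concentration screen (max 110 uM) measuring displacement of acetylated histone H3 peptide from BAZ2B by AlphaScreen, using 50 nM protein, 50 nM peptide and 10 ug/mL streptavidin donor plus Ni-chelate acceptor beads.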
Six1-Eya2 blk = Six1/Eya2 interaction inhibition; 360,000 compounds, 0.56% hits; activity change, % (concentration not given with the values); Q15475+O00167; AlphaScreen GST-Six1/His-Eya2 binding, biochemical; active compounds read low; in the data active means activity change below about -65%; inconclusive means mostly about -30% to -63%; further: on the % scale 0 is the no-effect control and ±100 the full control effect
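AlphaScreen with GST-Six1 and His-Eya2 (5X mix: 250 nM and 500 nM), glutathione donor and nickel acceptor beads; buffer 50 mM Tris pH 8.0, 300 mM NaCl, 1 mM TCEP; 1 h at 37 C in the dark.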
JMJD2A Tudor inh = blocks the human JMJD2A Tudor domain. O75164. Potency, µM (highest dose often 114 µM), for inactives: at the highest dose activity change, negative = inhibition, hits mostly inhibitors. 390,000 compounds, 4.4% hits. AlphaScreen JMJD2A-Tudor / H3K4me3 peptide binding; further: potency means the concentration at half of the fitted maximal effect; on the % scale 0 is the no-effect control and ±100 the full control effect; nearly all actives have a fitted effect of over 50% in size
TDP1 inh = TDP1 (human) enzyme inhibition. recombinant TDP1, AlphaScreen DNA substrate cleavage. 350,000 compounds, 0.28% hits. Potency, µM (doses to about 130 µM), without a hit: at the highest dose activity change, negative = inhibition, most hits filed as inhibitors. Q9NUW8. AID 485290; further: potency means the concentration at half of the fitted maximal effect; on the % scale 0 is the no-effect control and ±100 the full control effect; nearly all actives have a fitted effect of over 40% in size
Target sequence (Q9NUW8 whole entry, looked up): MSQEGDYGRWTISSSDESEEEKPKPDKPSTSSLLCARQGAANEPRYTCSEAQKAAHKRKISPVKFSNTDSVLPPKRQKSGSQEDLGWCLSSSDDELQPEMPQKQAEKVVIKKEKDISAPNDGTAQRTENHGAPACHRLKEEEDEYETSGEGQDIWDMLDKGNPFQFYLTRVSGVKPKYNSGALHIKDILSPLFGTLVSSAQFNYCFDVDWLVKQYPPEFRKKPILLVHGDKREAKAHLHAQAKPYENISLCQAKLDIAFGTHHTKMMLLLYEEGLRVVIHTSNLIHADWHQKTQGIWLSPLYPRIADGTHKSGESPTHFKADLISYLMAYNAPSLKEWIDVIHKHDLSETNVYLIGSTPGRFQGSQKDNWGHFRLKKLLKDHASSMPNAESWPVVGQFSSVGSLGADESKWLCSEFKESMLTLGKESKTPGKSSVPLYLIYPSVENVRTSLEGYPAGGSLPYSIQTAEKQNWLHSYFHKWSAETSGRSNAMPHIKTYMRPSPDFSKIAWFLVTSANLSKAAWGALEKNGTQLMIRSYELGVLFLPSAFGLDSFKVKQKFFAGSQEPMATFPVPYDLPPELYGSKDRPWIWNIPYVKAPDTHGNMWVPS
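Here, a 5' biotin and 3' phosphotyrosine-FITC DNA oligonucleotide reports Tdp1 activity: intact substrate bridges AlphaScreen beads, while cleavage leaves a 3' phosphate and drops signal. All incubations at room temperature.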
CtBP-E1A blk = blocks the CtBP interaction with E1A; AlphaScreen GST-E1A/His-CtBP binding, 1536-well; active compounds read low; activity change, % (no concentration beside the values); 340,000 compounds, 0.49% hits; AID 651724; in the data active means activity change below about -65%; inconclusive means mostly about -30% to -63%; further: on the % scale 0 is the no-effect control and ±100 the full control effect
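Homogeneous bead-based format: GST-tagged E1A captured on glutathione donor beads, His-tagged CtBP on nickel acceptor beads; compounds precede bead addition by 2 h at 37 °C.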
HP1b chromo inh = inhibitors of HP1-beta chromodomain binding to methylated histone tails; P83916; AlphaScreen HP1-beta / biotin-H3K9me3 peptide binding; Potency, µM (series often up to 114 µM), inactives show at the top dose activity change, negative = inhibition, usual class: inhibitors; 390,000 compounds, 0.56% hits; further: potency means the concentration at half of the fitted maximal effect; nearly all actives have a fitted effect of over 70% in size
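AlphaScreen: HP1-beta (50 nM) preformed 30 min with biotin-H3(1-18)K9me3 peptide (50 nM) in PBS pH 7.4, 0.01% Tween-20. Compound added for 30 min at RT, then streptavidin donor/nickel chelate acceptor beads (10 ug/mL) for 30 min.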
Starred values were filed as active, the others as inactive; ? = inconclusive; · = no result shown; ! = not confirmed by another sample; [ ] = another dose, or the depositor's remark. The list is not random: actives were taken first. Their share in the collection is about 5.3%. Unless noted, the call rests on the fitted dose curve; in most records, active means well fitted inhibition curve with a large enough effect; inconclusive means small, poorly fitted or top-dose-only effect; inactive means no such curve, though single readings can be large or run the other way.

SMILES	BAZ2B block	Six1-Eya2 blk	JMJD2A Tudor inh	TDP1 inh	CtBP-E1A blk	HP1b chromo inh
CCOc1ccc2c(c1)nc(SCC(=O)c1ccc(Br)s1)n2C	-39%	-1	40µM*	0%	-12	-21%
OCCCn1c(-c2ccccc2)n[nH]c1=S	-3%	7	28µM*	·	6	24%
CCOC(=O)c1c(C)[nH]c(CCC(=O)NCc2ccc(N(C)C)cc2)c1C	-37%	·	?	3%	·	-3%[57 µM]
c1cnc2ccc(-c3ccc4ncccc4c3)cc2c1	0%	-1	-26%	·	-3	38%
O=C(Cn1c(=O)n(CCc2ccccc2)c(=O)c2c3c(sc21)CCCC3)Nc1ccc(F)c(F)c1	2%	·	3%	-1%	·	22%
NC(=O)NC(=O)CN1C(=O)NC(c2ccccc2)(c2ccccc2)C1=O	-23%	-6	-6%	7%	7	18%
CCCC(=O)Nc1nnc2n1CCS2	-11%	·	79µM*	9%	·	-2%[57 µM]
Cc1oc(-c2ccc(C(=O)NCc3ccc(Cl)cc3)cc2)nc1CS(=O)(=O)c1ccccc1	-24%	·	-26%	3%	·	11%
O=C(O)CCCN1C(=O)/C(=C/C=C/c2ccco2)SC1=S	4µM*	?	5.6µM*	4%	-4	14µM*
Cc1ccc(N=Nc2ccc(O)c3ncccc23)cc1	?	?	?	10%	-23	?
O=C1N(Cc2ccccc2)CC2(Br)COCOC12O (stereo not drawn)	·	8	3.5µM*	·	8	7.1µM*
C=C(C)C(=O)Nc1cccc(C2=NOC3(C2)C[C@@H](C(N)=O)N(C(=O)/C=C/CC)C3)c1 (stereo partly drawn)	7.1µM*	-15	10µM*	-14%	0	10µM*
CCOc1cccc(C(=O)Nc2ccc(N(CC)CC)cc2)c1	40µM*	?	25µM*	8%	?	?
COc1ccc(NS(=O)(=O)c2ccc(-n3cccn3)cc2)cc1OC	-1%	·	-2%	-4%	·	12%
CCOc1ccc(S(=O)(=O)Nc2nc3ccccc3nc2Nc2ccc(OC)cc2)cc1	-21%	·	-25%	·	·	18%
Cc1ccc(Nc2ccc(S(=O)(=O)N3CCOCC3)cc2[N+](=O)[O-])cc1C	11µM*	?	?	11%	2	?
Cc1cc(NS(=O)(=O)c2ccc(Nc3nc(-c4sc(N)nc4C)cs3)cc2)no1	?	-91*	56µM*	-11%	-90*	?
COc1ccc(C(C)=O)cc1COC(=O)CSCC(=O)Nc1ccc(C)cc1	79µM*	-5	-8%	13%	13	26%
C=CCC(Nc1ccc(OC)cc1)C(=O)OCC (stereo not drawn)	·	·	·	6%	·	·
COc1ccc(CNC(=O)Cn2ccc3cc(S(=O)(=O)N4CCCCC4)ccc32)c(OC)c1	-37%	·	-21%	3%	·	10%
Cc1ccccc1NC(=O)CSc1nn2c(=O)c(C)nnc2s1	?	-84*	89µM*	2%	-92*	24%
C/C(Cl)=C\Cn1c(O)c(N=NC(N)=S)c2cc(Br)ccc21	10µM*	?	45µM*	12%	-12	?
CC(C)c1ccc(-c2nnc3n(CCc4ccccc4)c(=O)c4ccccc4n23)cc1	-1%	·	-16%	6%	·	35%
O=C(NCCCCc1ccccc1)c1cccc(NC(=O)C2CC2)c1	·	-2	56µM*	·	3	33%
COc1cc(S(=O)(=O)NCCc2c(C)[nH]c3ccc(C)cc23)ccc1Br	?	·	50µM*	12%	·	?
SMILES	BAZ2B block	Six1-Eya2 blk	JMJD2A Tudor inh	TDP1 inh	CtBP-E1A blk	HP1b chromo inh
Cc1c(C(=O)OCC(C)C)[nH]c2c1C(=O)CC(c1ccco1)C2 (stereo not drawn)	50µM*	-15	?	3%	-4	18%
Cc1ccc(S(=O)(=O)N2Cc3ccccc3CC2C(=O)Nc2ccc3c(c2)OCO3)cc1 (stereo not drawn)	?	-17	79µM*	?	-8	?
Cc1cccc(C(=O)Nc2cccc(OCc3cc(=O)n4c(C)csc4n3)c2)c1	0%	·	-14%	4%	·	42%
Cc1nnc(NC(=O)c2nc(S(=O)(=O)Cc3ccccc3)ncc2Cl)s1	50µM*!	-9	32µM*	5%	-6	29%[57 µM]
Cc1ccc(C(=O)c2c(N)c(C(=O)Nc3cccc(C(F)(F)F)c3)c3ccccn23)cc1	27%	·	-9%	3%	·	78%
COc1ccc(/C=C/C(=O)NCC(=O)N2CCC(N(C)CCN3CCOCC3)CC2)cc1OC	50µM*	7	?	-4%	11	?
O=c1c2sccc2n(Cc2cc(=O)n3ccccc3n2)c(=O)n1-c1cccc(C(F)(F)F)c1	-1%	·	-7%	0%	·	27%
CCc1cccc(C)c1NC(=O)c1cc(S(=O)(=O)N2CCN(c3ccccc3)CC2)ccc1F	5%	·	-7%	8%	·	26%
CN(C(=O)CSc1nc2ccccc2[nH]1)c1ccc(F)cc1	-1%	·	7%	-1%	·	23%
Nc1ccccc1OC1=NS(=O)(=O)c2ccccc21	·	·	-10%	2%	·	·
CSc1ccc(C(=O)C2CCCN(Cc3cccn3-c3cccnc3)C2)cc1 (stereo not drawn)	?	?	45µM*	5%	-29	?
O=C(CSc1nc(=O)[nH]c2c1CCC2)Nc1cc(C(F)(F)F)ccc1Cl	-15%	·	-16%	3%	·	11%
COc1ccc(-c2nc3ccccn3c2Nc2ccccc2C)cc1	·	·	56µM*	8%	·	?
O=C(CS(=O)(=O)c1cccc2nsnc12)Nc1ccccc1Cl	-4%	·	-17%	10%	·	10%[57 µM]
COc1ccc(C(=O)N2C(=S)NC(=O)/C2=C\c2ccc(C)cc2)cc1	50µM*	1	50µM*	5%	-8	-23%
CCSc1ncc(/C=N/Nc2ccc([N+](=O)[O-])cc2)n1C	-8%	-8	8%	3%	0	2%
CCn1c(CSc2nc3ccccc3[nH]2)nc2cc(C(=O)O)ccc21	?	1	?	1%	-16	5%
